Inconclusive results are not listed. Where a call stands in place of a potency, no number is given. Calls of active or inactive are those of the source. Calls come from the whole dose curve; as a rule, active = well fitted inhibition curve with a large enough effect; inconclusive = small, poorly fitted or top-dose-only effect, or effect the other way; inactive = flat fitted curve, though single readings scatter.

The values that follow come from PubChem BioAssay AID493168 (National Center for Advancing Translational Sciences (NCATS), 2011).

This assay deals with Ubiquitin carboxyl-terminal hydrolase 2 (Homo sapiens) (UniProt O75604). Kind of assay: Confirmation Assay for Inhibitors of Ubiquitin-specific Protease USP2a Using CHOP2 as the Reporter. Note: nearly all actives have a fitted effect of over 55% in size. The note with it: USP2 core, Ub-CHOP2 coupled reporter fluorescence; series mostly up to 38.3 µM. Summed up:
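Ub-CHOP2 cleavage coupled to reporter activation was read by fluorescence after 60 min at RT, with 25 nM final Ub-CHOP2 and substrate. Enzyme (10 nM final USP2 core) first sat 30 min with compound; data were normalized to NEM and fitted to concentration-response curves.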
Potency is the fitted concentration of half-maximal effect.

Sequence of Ubiquitin carboxyl-terminal hydrolase 2 (Homo sapiens) (O75604 whole entry, looked up): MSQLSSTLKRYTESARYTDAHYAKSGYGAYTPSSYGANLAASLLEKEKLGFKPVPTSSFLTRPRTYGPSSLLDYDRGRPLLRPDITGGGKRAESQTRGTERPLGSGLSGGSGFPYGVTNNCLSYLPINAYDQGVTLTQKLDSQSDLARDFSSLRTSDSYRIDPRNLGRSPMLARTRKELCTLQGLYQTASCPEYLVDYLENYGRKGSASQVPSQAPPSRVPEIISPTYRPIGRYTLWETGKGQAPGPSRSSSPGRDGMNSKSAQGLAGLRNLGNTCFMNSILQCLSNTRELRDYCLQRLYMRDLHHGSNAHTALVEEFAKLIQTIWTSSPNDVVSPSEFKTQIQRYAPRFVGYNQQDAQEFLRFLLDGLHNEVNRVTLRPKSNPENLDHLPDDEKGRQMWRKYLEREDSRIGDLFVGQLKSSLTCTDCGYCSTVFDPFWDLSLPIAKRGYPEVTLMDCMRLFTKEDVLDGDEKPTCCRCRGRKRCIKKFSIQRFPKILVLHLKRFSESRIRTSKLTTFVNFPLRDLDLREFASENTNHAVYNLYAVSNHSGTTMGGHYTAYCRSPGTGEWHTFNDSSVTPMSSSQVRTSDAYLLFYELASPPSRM

Regarding `CCOc1ccc(Cn2nnc(C(=O)NCc3ccccc3)c2N)cc1`, the Potency entry is “inactive”.
In the case of `C#CCOCCOCCOCCNc1nc(N2CCN(C(=O)CCCCCCCCCCNC(=O)[C@@H](CCC(=O)O)n3cc(CCCCCN)nn3)CC2)nc(N2CCN(C(=O)CCCCCCCCCCNC(=O)[C@H](CCCCN)n3cc(C[C@@H](C)CC)nn3)CC2)n1`, the Potency was 5.21 µM (active).
Take `O=C(O)c1cccc(S(=O)(=O)NNc2ccccc2C(F)(F)F)c1`: the Potency result was “inactive”.
As to `O=C(Nc1ccc2nc(-c3ccco3)c(-c3ccco3)nc2c1)N1CCN(c2ccccn2)CC1`, the Potency is 16.5 µM (active).
With `Nc1ccccc1S(=O)(=O)NC1=NCCCCC1`, the Potency entry is “inactive”.
Regarding `O=C(Nc1ccc(Nc2ccncc2)cc1)c1ccc(Nc2ccnc3ccc([N+](=O)[O-])cc23)cc1[N+](=O)[O-]`, the Potency result was “inactive”.
Turning to `Cc1cc(/C=C2\C(=N)N3N=C(c4ccco4)SC3=NC2=O)c(C)n1Cc1ccccc1`, the Potency is 16.5 µM (active).
For `C=CCOc1cccc(C2C(C(=O)c3ccco3)=C(O)C(=O)N2CCN(CC)CC)c1` (centres undefined), the Potency entry is “inactive”.
As for `Cc1noc(C)c1NC(=O)Nc1ccc2c(c1)C(=O)N([C@H](C)CO)C[C@H](C)[C@@H](CN(C)S(=O)(=O)c1ccccc1)O2`, the Potency result is “inactive”.
In the case of `COC(=O)c1nnn(-c2nonc2N)c1CSc1ccccn1`, the Potency result was “inactive”.
For the compound `C#CCOCCOCCOCCNc1nc(N2CCN(C(=O)CCCCCCCCCCNC(=O)[C@H](CO)n3cc(CCCSC)nn3)CC2)nc(N2CCN(C(=O)CCCCCCCCCCNC(=O)[C@H](CCCN=C(N)N)n3cc(C[C@@H](C)CC)nn3)CC2)n1`, the Potency was 18.5 µM (active).
Take `CCNC1=C(Cl)C(=O)c2ccccc2C1=O`: the Potency entry is “inactive”.
With `O=C(c1ccco1)N1CCN(C(c2cccs2)c2sc3ncnn3c2O)CC1` (centres undefined) the entry was “inactive”; with `COc1ccccc1-n1c(SCC(=O)Nc2ccc(C)cc2)nc(O)cc1=O`, “inactive”.
For `CCOC(=O)N1CCN(C(=O)CN(c2ccc(Oc3ccccc3)cc2)S(C)(=O)=O)CC1`, the Potency entry was “inactive”.
Turning to `CCCOC(=O)CCCCC1SCC(NC(=O)OC)C1NC(=O)OC` (centres undefined), the Potency entry is “inactive”.
The value for `COc1cccc(C(=O)NCc2ccc3[nH]c(C)cc3c2)c1` was “inactive”; that for `O=C1NC(=Nc2ccc3ccccc3c2)S/C1=C/c1ccco1` was “inactive”; that for `Cc1ccc(O)c(CC(C)C)n1` was “inactive”.
With `CCn1nnnc1SCC(=O)Nc1cccc(C)n1` the entry was “inactive”; with `CC(C)N(C(=O)c1sc2cc([N+](=O)[O-])ccc2c1Cl)C(C)C`, “inactive”.
With `COc1cc(C(O)P(=O)(OC(C)C)c2ccc(N(C)C)cc2)cc(OC)c1OC` (centres undefined), the Potency entry is “inactive”.
The value for `COc1cc2c(C(=O)N3CCN(c4cccc(Cl)c4)CC3)cn(CC(C)C)c(=O)c2cc1OC` was “inactive”; that for `Cc1c(NC(=O)c2ccc(COc3ccc4ccccc4c3)o2)c(=O)n(-c2ccccc2)n1C` was “inactive”.
For `Cc1ccc(-c2ccc(CCC(=O)O)n2NC(=O)c2cccs2)cc1`, the Potency result is “inactive”.
Regarding `O=C(CCSCc1ccc(Cl)cc1)NCCc1ccccc1`, the Potency entry was “inactive”.
In the case of `O=C(Nc1cccc(S(=O)(=O)NC2=NCCC2)c1)c1cc(-c2ccco2)nc2ccccc12`, the Potency was 16.5 µM (active).
As to `O=C(N/N=C1\CC(c2ccccc2)Oc2ccccc21)c1ccc(O)cc1` (centres undefined), the Potency entry was “inactive”.
The value for `CCCC(c1nnnn1Cc1ccc(OC)cc1)N1CCC(C(N)=O)CC1` (centres undefined) was “inactive”; that for `COc1cccc(C(=O)NC(C)c2ccc(-c3ccccc3)cc2)c1OC` (centres undefined) was “inactive”; that for `COc1ccc(/C=C2/SC(=S)N(c3ccc(S(=O)(=O)Nc4nccs4)cc3)C2=O)cc1` was 13.1 µM (active).
Consider `O=C(OCC(=O)N1CCCCC1)c1cc2ccccc2cc1O`, for which the Potency entry is “inactive”.
Turning to `Cc1n[nH]c(C)c1S(=O)(=O)N1CCCC(C(=O)Nc2nccs2)C1` (centres undefined), the Potency result was “inactive”.
Regarding `CCOC(=O)c1c(C)c(C(=O)O)n(C)c1C`, the Potency entry is “inactive”.
The value for `CC(C)(C)c1cc(Br)ccc1OCC(=O)Nc1ncn[nH]1` was “inactive”; that for `O=C(CSc1nc2ccccc2c(=O)n1CC1CCCO1)NCc1ccccc1` (centres undefined) was “inactive”; that for `COc1ccc(C(=O)C[N+]2(C)CCOCC2)cc1` was “inactive”.
In the case of `CCN(C[C@H]1N[C@@](CC)(C(=O)OC)[C@H]2C(=O)N(Cc3ccccc3)C(=O)[C@@H]12)C(=O)Nc1ccc(C)cc1`, the Potency entry is “inactive”.
With `O=C(c1cccc(F)c1)N1CCN(S(=O)(=O)c2ccccc2)CC1` the entry was “inactive”; with `Cc1ccc(-c2c(C)n([O-])c3c([n+]2=O)CCC3)o1`, “inactive”; with `O=C(CSc1nccc(=O)[nH]1)N1N=C2/C(=C/c3ccco3)CCCC2C1c1ccco1` (centres undefined), “inactive”.
For the compound `O=C1CS/C(=C/C(=O)c2ccccc2)N1`, the Potency result is “inactive”.
On to `c1coc(CNC2CCCCCCC2)c1`, for which the Potency result was “inactive”.
As to `CC1CCCC(NC(=O)C2N(CCCN3CCCC3)C(=O)C3C(C(=O)Nc4ccc(Cl)cc4)C4C=CC32O4)C1C` (centres undefined), the Potency entry was “inactive”.
For `COc1ccc(NC(=O)CSc2ncccc2C(=O)OC(C)C)cc1OC`, the Potency entry was “inactive”.
For the compound `COc1ccccc1N1CCN(c2cc(C)nc3nc(C)nn23)CC1`, the Potency entry was “inactive”.
Take `O=C(Nc1ccc(N2CCCC2)cc1)c1ccc(Br)cc1`: the Potency was 16.5 µM (active).
Take `O=C1CC(Nc2ccc(N3CCOCC3)cc2)C(=O)N1c1cccc(C(F)(F)F)c1` (centres undefined): the Potency entry is “inactive”.
Regarding `CCOC(=O)N1CCN(S(=O)(=O)c2ccc(C)cc2)C1c1ccc(OC)cc1` (centres undefined), the Potency result is “inactive”.
With `CCOC(=O)C1=CN(Cc2cccc(F)c2)S(=O)(=O)NC1c1ccc(Br)cc1F` (centres undefined) the entry was “inactive”.
On to `C(=N\N(c1ccccc1)c1ccccc1)/c1ccccn1`, for which the Potency result was “inactive”.
In the case of `CCn1c(=O)c(C(=O)Nc2ccccc2S(N)(=O)=O)c(O)c2ccccc21`, the Potency was 13.1 µM (active).
As for `CCOC(=O)c1c(-c2ccc(C)o2)csc1NC(=O)COC(=O)c1ccc(NC(N)=O)cc1`, the Potency result was “inactive”.
Consider `CC(=O)c1ccc2c(c1)C1C=CCC1C(C(=O)O)N2` (centres undefined), for which the Potency is 11.7 µM (active).
In the case of `CCOC(=O)N1CCN(CC(=O)n2c(C)c(C)c3ccccc32)CC1`, the Potency result is “inactive”.
The value for `O=S(=O)(c1cc(Cl)ccc1Cl)N1CCNCC1` was “inactive”; that for `CCOC(=O)C(C)Sc1nnc(Cn2c(=O)sc3ccccc32)n1-c1ccccc1` (centres undefined) was “inactive”.
Take `COC(=O)CSc1nc2c(c(-c3ccco3)c1C#N)CCCC2`: the Potency entry was “inactive”.
Turning to `CCCOc1ccc(N2C(=O)CC(NCCc3ccc(S(N)(=O)=O)cc3)C2=O)cc1` (centres undefined), the Potency entry is “inactive”.
As for `O=C(Cc1cc(=O)[nH]c(=O)[nH]1)NCC1CCCO1` (centres undefined), the Potency entry was “inactive”.
Turning to `COc1cccc(NC(=O)CSc2nncn2-c2ccccn2)c1`, the Potency entry is “inactive”.
The value for `CC1CCCCC1NC(=O)CSCC(=O)O` (centres undefined) was “inactive”; that for `Cc1cccn2c(=O)c3cc(C(=O)NCCN4CCOCC4)c(=N)n(CCN4CCOCC4)c3nc12` was “inactive”; that for `CCCOc1ccc(/C=C2\SC(=S)N(CC3CCCO3)C2=O)cc1` (centres undefined) was “inactive”.
As to `COc1cccc(N2C(=O)C3CCCN3C2c2ccc(N(C)C)cc2)c1` (centres undefined), the Potency result was “inactive”.
The value for `CC1CCCCN1CCNC(=O)CC1Oc2ccccc2NC1=O` (centres undefined) was “inactive”.
Take `c1coc(CNc2nc(-c3cccs3)cs2)c1`: the Potency result is “inactive”.
With `CCCCCCCCCCOC(=O)Cn1c(COc2ccc(Cl)cc2)[n+](C)c2ccccc21` the figure was 18.5 µM (active); with `CC(=O)c1ccc(NC(=O)CC(NCCC2=CCCCC2)C(=O)O)cc1` (centres undefined), “inactive”; with `Cc1cc(SCC(=O)Nc2ccccc2)nc(C)n1`, “inactive”.
For the compound `FC(F)(F)c1cnc2c(c1)Nc1ccccc1S2`, the Potency entry was “inactive”.
For `O=C(COC(=O)c1ccc(NS(=O)(=O)c2cccs2)cc1)Nc1nc2c(F)c(F)c(F)cc2s1`, the Potency was 6.56 µM (active).
On to `O=C(O)/C=C/c1ccc(S(=O)(=O)Nc2ccccc2C(=O)Nc2ccc(F)cc2)cc1`, for which the Potency result is “inactive”.
In the case of `CC(C)(C)NC(=O)CSc1nc(O)cc(=O)n1-c1ccccc1F`, the Potency result was “inactive”.
With `COCCCNCCCOc1ccc(C)cc1Br` the entry was “inactive”.
The value for `CCn1c(SCC(=O)NCCc2ccccc2)nnc1-c1cccs1` was “inactive”; that for `Cc1cc(C)cc(NC(=O)CSc2nc3c(c(=O)[nH]2)CN(Cc2ccc(F)cc2)CC3)c1` was “inactive”.
Regarding `C[C@@H]1CN([C@H](C)CO)C(=O)c2cc(NS(=O)(=O)c3ccc(F)cc3)ccc2O[C@@H]1CN(C)Cc1ccc(Cl)c(Cl)c1`, the Potency result was “inactive”.
Take `O=C(Nc1ccc(N2CCCC2)c(Cl)c1)c1ccc(Br)o1`: the Potency entry is “inactive”.
